The list is not random: actives were taken first. Their share in the collection is about 1.6%.
GASC-1 inh – human JMJD2C demethylase inhibition; inhibition, % at 2.35 µM; 330,000 tested, 0.069% active; GST-JMJD2C(1-420) H3K9me3 demethylation, DELFIA europium;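 active means more than half of a compound's replicate wells show inhibition beyond 50%, single wells judged on their own value; inconclusive means some, but no more than half, of replicates pass 50% inhibition; inactive means no replicate passes 50% inhibition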;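 further: signal counts dimethyl H3K9 product captured on neutravidin plate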
Target sequence (Q9H3R0 1-420 limits assumed): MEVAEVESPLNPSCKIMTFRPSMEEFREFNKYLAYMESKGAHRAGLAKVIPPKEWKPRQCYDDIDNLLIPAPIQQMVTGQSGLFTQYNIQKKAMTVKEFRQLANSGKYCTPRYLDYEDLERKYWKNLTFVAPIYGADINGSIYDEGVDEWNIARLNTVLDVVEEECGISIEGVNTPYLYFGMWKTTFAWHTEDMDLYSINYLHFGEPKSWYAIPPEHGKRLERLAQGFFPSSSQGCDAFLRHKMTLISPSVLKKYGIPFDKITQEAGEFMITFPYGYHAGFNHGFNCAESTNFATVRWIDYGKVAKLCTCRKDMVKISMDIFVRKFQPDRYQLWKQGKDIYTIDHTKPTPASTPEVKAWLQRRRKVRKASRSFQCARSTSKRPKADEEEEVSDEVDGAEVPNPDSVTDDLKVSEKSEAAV
VLA-4 inh – inhibition in a human VLA-4 binding assay. P13612. VLA-4 expressing cells, ligand binding flow cytometry. inhibition, % (about 7 µM as worked out from the volumes in the protocol). 330,000 tested, 0.2% active; in the data active means inhibition above about 50%
Pemphigus Ab inh – blocks pemphigus antibody binding to human desmoglein-3. P32926. DSG3-coupled beads, scFv-anti-DSG3-GFP binding, flow cytometry; stronger effect = lower value. 310,000 tested, 0.48% active. AID 588358. binding (percent of control), % at 10 µM;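 active means binding more than 3 SD below its plate's average and above zero; inconclusive means below that plate limit but binding exactly zero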;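 further: hits lower antibody fragment binding to DSG3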
PREPL inhibitor – human PREPL enzyme inhibition; 320,000 tested, 0.68% active; recombinant PREPL, fluorescence polarization activity-based probe; inhibition, % at 5.96 µM; Q4J6C6; in the data active means inhibition above about 43%
GRK2 inh – inhibitors of human GRK2 displacing RNA aptamer; P25098; bead flow cytometry, FAM-aptamer displacement from GRK2; inhibition of aptamer binding, % at 10 µM; 330,000 tested, 0.59% active;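 active means inhibition of aptamer binding above 40%, roughly 3 SD of noise, on plates passing a quality check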;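 further: median bead fluorescence of bound FAM aptamer so fluorescent compounds give negative values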
VLA-4 allo CP – human VLA-4 allosteric modulation in cherry picked compounds; shares compounds with VLA-4 inh; U937 cells, HUTS-21 LIBS mAb binding, flow cytometry; LDV ligand present at threefold Kd; inhibition, % at 6.7 µM; 1,300 tested, 2% active; AID 2813; in the data active means inhibition above about 40%
Numbers stand for hits; ! = repeats disagree.

Screening CCOC(=O)c1ccc(N(CC(=O)NCC2CCCO2)C(=O)CCC(=O)Nc2cc(C)on2)cc1 (stereo not drawn) returned GASC-1 inh inactive, VLA-4 inh inactive, Pemphigus Ab inh inactive, PREPL inhibitor inactive and GRK2 inh inactive.
O=S(=O)(Nc1ncccn1)c1ccccc1 was read as GASC-1 inh inactive, VLA-4 inh inactive, Pemphigus Ab inh inactive, PREPL inhibitor inactive, GRK2 inh inactive and VLA-4 allo CP inactive.
For CCCc1cc(=O)[nH]c(SCC(=O)Nc2nc3ccc(OCC)cc3s2)n1 the results were GASC-1 inh inactive, VLA-4 inh 51.0, Pemphigus Ab inh inactive, PREPL inhibitor inactive, GRK2 inh inactive and VLA-4 allo CP inactive.
CCCOc1ncnc2c1[nH]c1ccc(OC)cc12 was read as GASC-1 inh inactive, VLA-4 inh inactive, Pemphigus Ab inh inactive, PREPL inhibitor inactive, GRK2 inh inactive and VLA-4 allo CP inactive.
For COc1cccc(CNS(=O)(=O)c2ccc3c(c2)C(C)(C)C(=O)N3C)c1 the results were GASC-1 inh inactive, VLA-4 inh inactive, Pemphigus Ab inh inactive, PREPL inhibitor inactive, GRK2 inh inactive and VLA-4 allo CP inactive.
Screening COC(=O)[C@]1(Cc2ccccc2)N[C@H](CN(C)S(=O)(=O)c2ccc(C(F)(F)F)cc2)[C@@H]2C(=O)N(Cc3ccccc3)C(=O)[C@@H]21 returned GASC-1 inh inactive, VLA-4 inh inactive, Pemphigus Ab inh inactive, PREPL inhibitor inactive, GRK2 inh inactive and VLA-4 allo CP inactive.
Screening Cc1cc(C)n(CCC(=O)N=Nc2c(O)[nH]c3ccccc23)n1 returned GASC-1 inh inactive, VLA-4 inh inactive, Pemphigus Ab inh inactive, PREPL inhibitor inactive and GRK2 inh inactive.
`CC1(C)Oc2ccc(C(=O)Nc3ccccc3)cc2N(CC#N)C1=O` gave GASC-1 inh inactive, VLA-4 inh inactive, PREPL inhibitor inactive and GRK2 inh inactive.
S=c1ncc2[nH]c(=S)[nH]c2[nH]1 was read as Pemphigus Ab inh inactive.
For COC(=O)[C@]1(Cc2ccccc2)N[C@H](CN(C)S(=O)(=O)c2ccc(C(C)(C)C)cc2)[C@@H]2C(=O)N(Cc3ccccc3)C(=O)[C@@H]21 the results were GASC-1 inh inactive, VLA-4 inh inactive, Pemphigus Ab inh inactive, PREPL inhibitor inactive, GRK2 inh inactive and VLA-4 allo CP inactive.
For Nc1cccc(S(=O)(=O)Nc2ccccc2)c1 the results were GASC-1 inh inactive, VLA-4 inh inactive, Pemphigus Ab inh inactive, PREPL inhibitor inactive, GRK2 inh inactive and VLA-4 allo CP inactive.
`COCCCNC1=C(Cl)C(=O)c2ccccc2C1=O` gave GASC-1 inh inactive, VLA-4 inh inactive, Pemphigus Ab inh inactive, PREPL inhibitor inactive and GRK2 inh inactive.
`CCOC(=O)Cn1cnc2c(nnn2-c2cccc(OC)c2)c1=O` gave GASC-1 inh inactive, VLA-4 inh inactive, Pemphigus Ab inh inactive, PREPL inhibitor inactive, GRK2 inh inactive and VLA-4 allo CP inactive.
For CCc1ccccc1NC(=O)C1NC(=O)CC1c1ccccc1 (stereo not drawn) the results were GASC-1 inh inactive, VLA-4 inh 56, Pemphigus Ab inh inactive, PREPL inhibitor inactive, GRK2 inh inactive and VLA-4 allo CP inactive.
`CC1(c2ccncc2)Nc2ccccc2-c2nc3ccccc3n21` (stereo not drawn) gave GASC-1 inh inactive, VLA-4 inh 51, Pemphigus Ab inh inactive, PREPL inhibitor inactive, GRK2 inh inactive and VLA-4 allo CP inactive.
Screening Cc1ccc(OCC(=O)Nc2ccc3c(c2)nc(CCN2CCOCC2)n3C)cc1 returned GASC-1 inh inactive, VLA-4 inh inactive, PREPL inhibitor inactive and GRK2 inh inactive.
COc1cc(OC)cc(-c2sc3ccc(OC)cc3c2-c2ccc(OCCN3CCOCC3)cc2)c1 was read as Pemphigus Ab inh inactive, GRK2 inh inactive and VLA-4 allo CP inactive.
For N#C/C(=C\c1cc(O)c(O)c(O)c1)C(N)=O the results were GASC-1 inh inactive, VLA-4 inh inactive, Pemphigus Ab inh inactive, PREPL inhibitor inactive, GRK2 inh inactive and VLA-4 allo CP inactive.
COc1cccc(C(=O)OCC(=O)NCCC2=CCCCC2)c1 was read as GASC-1 inh inactive, VLA-4 inh inactive, Pemphigus Ab inh inactive, PREPL inhibitor inactive, GRK2 inh inactive and VLA-4 allo CP inactive.
For CN(CCc1ccccn1)C(=S)Nc1ccc(Cl)cc1Cl the results were GASC-1 inh inactive, VLA-4 inh inactive, Pemphigus Ab inh inactive, PREPL inhibitor inactive and GRK2 inh inactive.
`S=C(NCCN1CCOCC1)Nc1ccc(Cl)c(Cl)c1` gave GASC-1 inh inactive, VLA-4 inh inactive, Pemphigus Ab inh inactive, PREPL inhibitor inactive and GRK2 inh inactive.
`COc1ccc(N(CC(=O)N2CCc3ccccc32)S(=O)(=O)c2c(C)nn(C)c2C)cc1` gave GASC-1 inh inactive, VLA-4 inh inactive, Pemphigus Ab inh inactive, PREPL inhibitor inactive, GRK2 inh inactive and VLA-4 allo CP inactive.
For COc1ccccc1OCC(O)CN1CCN(CC(=O)Nc2c(C)cccc2C)CC1 (stereo not drawn) the results were GASC-1 inh inactive, VLA-4 inh 51!, Pemphigus Ab inh inactive, PREPL inhibitor inactive, GRK2 inh inactive and VLA-4 allo CP inactive.
CCOC(=O)C1CCN(S(=O)(=O)c2ccc3c(ccn3C)c2)CC1 was read as GASC-1 inh inactive, VLA-4 inh inactive, Pemphigus Ab inh inactive, PREPL inhibitor inactive and GRK2 inh inactive.
For COC(=O)Cc1ccc(NC(=O)c2ccc(C)c(C)c2)cc1 the results were GASC-1 inh inactive, VLA-4 inh 60, Pemphigus Ab inh inactive, PREPL inhibitor inactive, GRK2 inh inactive and VLA-4 allo CP inactive.
`O=S(=O)(Nc1ncccn1)c1ccc(Cl)cc1` gave GASC-1 inh inactive, VLA-4 inh inactive, Pemphigus Ab inh inactive, PREPL inhibitor inactive, GRK2 inh inactive and VLA-4 allo CP inactive.
CCC(C(=O)NC(C)(C)C)N(Cc1ccco1)C(=O)CNS(=O)(=O)c1ccc(OC)cc1 (stereo not drawn) was read as GASC-1 inh inactive, VLA-4 inh inactive, Pemphigus Ab inh inactive, PREPL inhibitor inactive and GRK2 inh inactive.
For O=C(O)CCN1C(=O)c2ccccc2Sc2ncccc21 the results were GASC-1 inh inactive, VLA-4 inh inactive, Pemphigus Ab inh inactive, PREPL inhibitor inactive, GRK2 inh inactive and VLA-4 allo CP inactive.
`COc1cccc(N(C(=O)CS(=O)CC(=O)Nc2ccc(F)cc2)C(C(=O)NC2CCCCC2)c2cccs2)c1` (stereo not drawn) gave GASC-1 inh inactive, VLA-4 inh inactive, Pemphigus Ab inh inactive, PREPL inhibitor inactive, GRK2 inh inactive and VLA-4 allo CP inactive.
`CN1CCN(c2nc(-c3ccccc3O)nc3ccccc23)CC1` gave GASC-1 inh inactive, VLA-4 inh inactive, Pemphigus Ab inh inactive, PREPL inhibitor inactive, GRK2 inh inactive and VLA-4 allo CP inactive.
Screening Cc1ccc2oc(=O)n(CC(=O)N3CCOCC3)c2c1 returned GASC-1 inh inactive, VLA-4 inh inactive, PREPL inhibitor inactive, GRK2 inh inactive and VLA-4 allo CP inactive.
CC1CCCC(C)N1C(=O)COC(=O)c1ccccc1O (stereo not drawn) was read as GASC-1 inh inactive, VLA-4 inh inactive, Pemphigus Ab inh inactive, PREPL inhibitor inactive, GRK2 inh inactive and VLA-4 allo CP inactive.
`CCOc1ccccc1NC(=O)NCc1ccccc1` gave GASC-1 inh inactive, VLA-4 inh 50, Pemphigus Ab inh inactive, PREPL inhibitor inactive, GRK2 inh inactive and VLA-4 allo CP inactive.
